From PubChem BioAssay
Calls of active or inactive are those of the source.

Tests used:
[1] = optical density shifts of acrAB sulA E. coli – strain DRC41, OD650, 48 h, E. coli filamentation inducer project, primary screen (AID 1152); settings: higher = more signal, called active from +8 up or from −8 down;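 also: E. coli MC1000 strain DRC41 lacking acrAB efflux pump and sulA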
[2] = probe aLefty1 binding on compound microarray – biochemical, small-molecule microarray, 635/667 nm fluorescence, primary screen (AID 1153); settings: higher = more signal;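 also: score merges spot fluorescence with signal-to-noise ratio from the scanned slide images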
[3] = plasmodial surface anion channel blockers, osmotic lysis – cell-based, P. falciparum Indochina, OD700, 1 h, primary screen (AID 1154); settings: P. falciparum Indochina infected RBC osmotic lysis, higher = more signal, called active from +8 up or from −8 down
[4] = plasmodial surface anion channel blockers, osmotic lysis – cell-based, P. falciparum Indochina, OD700, 2 h, primary screen (AID 1155);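 also: lysis reports solute entry through the parasite surface anion channel PSAC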; settings: P. falciparum Indochina infected erythrocytes, higher = more signal, called active from +8 up or from −8 down
[5] = changes in parasitized red cell lysis, either direction – P. falciparum Indochina, OD700, 3 h, PSAC antagonist project, primary screen (AID 1156); settings: P. falciparum-infected erythrocytes, osmotic lysis, higher = more signal, called active from +8 up or from −8 down
[6] = plasmodial surface anion channel blockers, osmotic lysis – cell-based, P. falciparum Indochina, OD700, 18 h, primary screen (AID 1157); settings: P. falciparum Indochina infected erythrocytes, osmotic lysis OD700, 18 h; higher = more signal, called active from +8 up or from −8 down
[7] = S6 kinase pathway phospho-S6 level changes – cell-based, A549, cytoblot, luminescence, serum-stimulated, primary screen (AID 1158); settings: 5 h, higher = more signal;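 also: serum-stimulated A549 lung adenocarcinoma cells; signal is phosphorylated S6 detected by cytoblot immunostaining with HRP secondary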
[8] = target: NADPH oxidase 2 (Homo sapiens) (UniProt P04839); experiment: compounds shifting NOX2 Amplex Red fluorescence – cell-based, HEK293-NOX2, PMA-stimulated, NOX inhibitor project, primary screen (AID 1159); settings: 45 min, higher = more signal, called active from +8 up or from −8 down; also: test concentration not given here
[9] = target: NADPH oxidase 4 (Homo sapiens) (UniProt Q9NPH5); experiment: compounds shifting NOX4 Amplex Red fluorescence – cell-based, HEK293-NOX4, tetracycline-induced, NOX inhibitor project, primary screen (AID 1160); settings: HEK293-NOX4, Amplex Red H2O2 fluorescence, 45 min; higher = more signal, called active from +8 up or from −8 down
[10] = target: NADPH oxidase 5 (Homo sapiens) (UniProt Q96PH1); experiment: compounds shifting NOX5 Amplex Red fluorescence – cell-based, HEK293-NOX5, NOX inhibitor project, primary screen (AID 1161); settings: HEK293-NOX5, ionomycin, 45 min, higher = more signal
[11] = compound effects on lung adenocarcinoma cell viability – A549, calcein-AM fluorescence, 48 h, basal, profiling panel (AID 1162); settings: higher = more signal; also: test concentration not given here
[12] = compound effects on differentiated 3T3-L1 adipocyte viability – cell-based, 3T3-L1 adipocytes, calcein-AM fluorescence, 48 h, basal, profiling panel (AID 1163); settings: 3T3-L1 adipocytes viability, higher = more signal; also: test concentration not given here
[13] = compound effects on hepatocellular carcinoma cell viability – HepG2, calcein-AM fluorescence, 48 h, basal, profiling panel (AID 1164); settings: higher = more signal; also: test concentration not given here
[14] = compound effects on multiple myeloma cell viability – MM1S, calcein-AM fluorescence, 48 h, basal, profiling panel (AID 1165); settings: higher = more signal;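 also: viability of MM1S multiple myeloma cells under basal unstimulated conditions; test concentration not given here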
[15] = calcein-AM signal in unstimulated myeloma cells – cell-based, calcein-AM fluorescence, 48 h, PK04 Diversity Set, profiling panel (AID 1166); settings: RPMI8226 myeloma viability, higher = more signal;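 also: cells grown under basal conditions without added stimulus; test concentration not given here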
[16] = JC-1 mitochondrial signal, unstimulated HepG2 cells – cell-based, JC-1 fluorescence, 24 h, 100 nL compound, profiling panel (AID 1167); settings: HepG2 mitochondrial potential, higher = more signal; also: test concentration not given here
[17] = JC-1 mitochondrial signal, unstimulated adipocytes – cell-based, JC-1 fluorescence, 3T3-L1 adipocytes, 24 h, 100 nL compound, profiling panel (AID 1168); settings: JC-1 mitochondrial fluorescence, higher = more signal, called active from +8 up or from −8 down; also: test concentration not given here
[18] = JC-1 mitochondrial signal, unstimulated myeloma cells – cell-based, JC-1 fluorescence, RPMI8226, 24 h, 100 nL compound, profiling panel (AID 1169); settings: JC-1 mitochondrial potential fluorescence, higher = more signal; also: test concentration not given here
[19] = JC-1 mitochondrial signal, unstimulated MM1S myeloma – cell-based, JC-1 fluorescence, 24 h, 100 nL compound, profiling panel (AID 1170); settings: MM1S mitochondrial potential, higher = more signal; also: test concentration not given here
[20] = resazurin metabolic signal in A549 cells – cell-based, resazurin fluorescence, 24 h, PK04 Diversity Set, profiling panel (AID 1171); settings: A549 viability, higher = more signal, called active from +8 up or from −8 down; also: test concentration not given here

NADPH oxidase 4 (Homo sapiens), sequence (Q9NPH5 whole entry, looked up): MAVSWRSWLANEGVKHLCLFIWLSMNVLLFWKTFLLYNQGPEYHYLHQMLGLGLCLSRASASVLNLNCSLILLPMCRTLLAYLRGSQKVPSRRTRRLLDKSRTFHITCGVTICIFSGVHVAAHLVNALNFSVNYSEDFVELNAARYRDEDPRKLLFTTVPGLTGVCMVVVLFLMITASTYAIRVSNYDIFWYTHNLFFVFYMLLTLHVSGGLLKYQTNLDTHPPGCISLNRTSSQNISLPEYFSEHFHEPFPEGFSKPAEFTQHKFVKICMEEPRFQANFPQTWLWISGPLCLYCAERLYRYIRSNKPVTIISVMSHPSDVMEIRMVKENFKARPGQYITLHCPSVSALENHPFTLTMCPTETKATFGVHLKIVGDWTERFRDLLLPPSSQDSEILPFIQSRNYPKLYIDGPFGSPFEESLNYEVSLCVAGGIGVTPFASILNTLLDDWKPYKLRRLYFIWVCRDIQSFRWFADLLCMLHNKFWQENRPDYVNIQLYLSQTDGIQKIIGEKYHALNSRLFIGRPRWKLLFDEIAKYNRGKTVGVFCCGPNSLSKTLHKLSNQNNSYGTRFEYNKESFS
NADPH oxidase 5 (Homo sapiens), sequence (Q96PH1 whole entry, looked up): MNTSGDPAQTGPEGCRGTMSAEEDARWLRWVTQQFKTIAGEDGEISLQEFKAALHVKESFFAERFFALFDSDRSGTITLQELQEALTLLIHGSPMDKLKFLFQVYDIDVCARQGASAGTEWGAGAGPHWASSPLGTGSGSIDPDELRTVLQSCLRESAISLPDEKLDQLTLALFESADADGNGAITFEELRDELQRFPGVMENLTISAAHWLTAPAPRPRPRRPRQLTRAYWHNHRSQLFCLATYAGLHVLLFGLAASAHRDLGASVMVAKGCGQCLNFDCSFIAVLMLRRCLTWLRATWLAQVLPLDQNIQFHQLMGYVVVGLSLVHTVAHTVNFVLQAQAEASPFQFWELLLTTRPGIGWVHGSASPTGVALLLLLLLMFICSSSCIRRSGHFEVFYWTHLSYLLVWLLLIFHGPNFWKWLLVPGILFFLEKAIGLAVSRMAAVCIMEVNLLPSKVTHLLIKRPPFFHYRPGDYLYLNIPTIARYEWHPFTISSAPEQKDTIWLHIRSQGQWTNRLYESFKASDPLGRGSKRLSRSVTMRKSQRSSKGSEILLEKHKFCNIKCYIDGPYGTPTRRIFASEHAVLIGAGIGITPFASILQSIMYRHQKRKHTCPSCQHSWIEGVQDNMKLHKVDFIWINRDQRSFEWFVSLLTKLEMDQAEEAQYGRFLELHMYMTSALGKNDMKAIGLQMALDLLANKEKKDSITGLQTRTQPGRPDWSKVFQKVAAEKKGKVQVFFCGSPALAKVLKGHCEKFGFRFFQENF
NADPH oxidase 2 (Homo sapiens), sequence (P04839 whole entry, looked up): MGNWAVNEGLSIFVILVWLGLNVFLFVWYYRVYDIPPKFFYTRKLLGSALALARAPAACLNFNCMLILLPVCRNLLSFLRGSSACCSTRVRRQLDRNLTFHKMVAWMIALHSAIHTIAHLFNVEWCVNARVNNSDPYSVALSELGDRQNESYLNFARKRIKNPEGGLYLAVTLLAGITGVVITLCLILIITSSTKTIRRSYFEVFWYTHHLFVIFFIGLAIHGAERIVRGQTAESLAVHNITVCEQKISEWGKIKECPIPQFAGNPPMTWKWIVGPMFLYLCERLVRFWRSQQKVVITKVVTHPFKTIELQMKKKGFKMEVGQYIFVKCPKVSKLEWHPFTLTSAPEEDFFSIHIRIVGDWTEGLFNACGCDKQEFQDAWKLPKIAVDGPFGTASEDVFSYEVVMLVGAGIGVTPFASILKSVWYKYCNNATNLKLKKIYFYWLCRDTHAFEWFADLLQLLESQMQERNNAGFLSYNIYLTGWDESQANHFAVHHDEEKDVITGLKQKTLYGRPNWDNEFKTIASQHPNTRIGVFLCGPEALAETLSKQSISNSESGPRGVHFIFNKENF

Row | SMILES | z-score [1] | composite z-score [2] | z-score [3] | z-score [4] | z-score [5] | z-score [6] | z-score [7] | z-score [8] | z-score [9] | z-score [10] | z-score [11] | z-score [12] | z-score [13] | z-score [14] | z-score [15] | z-score [16] | z-score [17] | z-score [18] | z-score [19] | z-score [20]
1 | CCOc1cc(C(O)C2C=CC3C(=O)NC(=O)C3N2Nc2ccccn2)ccc1O (stereo not given) | -1.17 (inactive) | 0.0253 | -0.251 (inactive) | 0.519 (inactive) | -0.195 (inactive) | 0.828 (inactive) | -1.27 | -1.35 (inactive) | -3.69 (inactive) | -1.57 | -0.773 | -1.5 | -0.506 | -0.369 | -0.328 | -1.87 | -0.892 (inactive) | -0.0441 | 0.157 | -0.923 (inactive)
2 | COC(=O)[C@@]1(Cc2ccccc2N=[N+]=[N-])N=C(c2ccc(OCCCO)cc2)O[C@H]1c1ccccc1 | -0.734 (inactive) | 0.406 | 22.9 (active) | 8.4 (active) | 0.0321 (inactive) | 2.28 (inactive) | 0.0781 | -2.34 (inactive) | 0.355 (inactive) | -1.76 | -2.99 | -0.421 | -5.47 | -3.58 | -3.93 | -3.13 | -0.138 (inactive) | -1.06 | -2.9 | -2.88 (inactive)
3 | COC(=O)C(CC#Cc1ccc2c(c1)[C@]1(C(=O)N2)[C@H](c2ccc(OCCO)cc2)N2[C@H](c3ccccc3)[C@H](c3ccccc3)OC(=O)[C@H]2[C@@H]1C(=O)O)C(=O)OC | 1.55 (inactive) | 0.685 | 4.99 (inactive) | 0.441 (inactive) | 1.17 (inactive) | -0.121 (inactive) | 0.641 | 1.18 (inactive) | 0.0107 (inactive) | 0.918 | 1.88 | -0.0521 | 1.45 | 0.47 | -0.247 | -0.0694 | 0.222 (inactive) | -0.336 | 0.132 | 0.179 (inactive)
4 | C=CCNC(=O)[C@H]1[C@@H]2C(=O)O[C@@H](c3ccccc3)[C@@H](c3ccccc3)N2[C@@H](c2ccc(OCCO)cc2)[C@]12C(=O)N(C(=O)OCCOC)c1ccc(C#CC3=CCCCC3)cc12 | 1.1 (inactive) | 0.213 | 2.13 (inactive) | 1.76 (inactive) | 0.178 (inactive) | 0.948 (inactive) | 0.632 | 1.99 (inactive) | 0.421 (inactive) | 2.48 | -0.906 | 0.968 | -0.546 | -1.96 | -2.49 | -0.609 | 2.06 (inactive) | -0.753 | -1.05 | 0.248 (inactive)
5 | COC(=O)[C@@]1(Cc2ccc(F)cc2)[C@H]2c3cc(C(=O)N4CCCC4)n(Cc4ccccc4)c3C[C@H]2CN1C(=O)c1ccccc1 | -1.25 (inactive) | 0.216 | 4.64 (inactive) | 0.899 (inactive) | 2.65 (inactive) | 1.26 (inactive) | 0.178 | -0.165 (inactive) | 0.648 (inactive) | -1.48 | -0.858 | -0.273 | -0.579 | -2.1 | -4.11 | 0.49 | -0.76 (inactive) | -0.104 | -0.759 | 0.0314 (inactive)
6 | Cc1ccc(C(C)CC(O)C2C=CC3C(=O)N(Cc4ccccc4)C(=O)C3N2n2cnnc2)o1 (stereo not given) | -1.44 (inactive) | 1.21 | 2.31 (inactive) | 0.793 (inactive) | 0.809 (inactive) | 0.709 (inactive) | -0.63 | -0.168 (inactive) | -1.78 (inactive) | -2.17 | -0.732 | -0.126 | -0.705 | -0.427 | -1.63 | -0.254 | -1.24 (inactive) | -0.168 | 1.24 | -1.34 (inactive)
7 | O=C1C[C@@](C(=O)NCc2ccccc2)(c2ccc([N+](=O)[O-])cc2)[C@@H](c2ccc(CO)cc2I)N1C1CCCCC1 | 0.936 (inactive) | 0.503 | 11.6 (active) | 1.94 (inactive) | 3.44 (inactive) | 1.09 (inactive) | -0.153 | 1.23 (inactive) | -1.03 (inactive) | 2.16 | 1.14 | 0.317 | 0.593 | -1.6 | -1.22 | 1.67 | 0.254 (inactive) | -0.572 | 0.576 | 0.75 (inactive)
8 | C=CCN1C(=O)[C@@]2(O[C@@H](CCO)[C@H]([Si](C)(C)c3ccc(OC)cc3)[C@H]2C)c2cc(NC(=O)[C@H](C)O)ccc21 | 0.301 (inactive) | -0.0879 | 23 (active) | 6.92 (inactive) | 0.903 (inactive) | 1.62 (inactive) | 0.29 | -0.54 (inactive) | 0.552 (inactive) | -0.335 | 0.174 | 0.178 | -2.92 | -2.69 | -4.41 | 1.89 | 0.18 (inactive) | -0.872 | -1.09 | -2.25 (inactive)
9 | COc1ccc(C#Cc2ccc3c(c2)[C@]2(C(=O)N3)[C@H](C(=O)O)[C@H]3C(=O)O[C@H](c4ccccc4)[C@H](c4ccccc4)N3[C@@H]2c2ccc(OCCO)cc2)cc1 | 0.962 (inactive) | 0.33 | 3.33 (inactive) | -0.266 (inactive) | -8.91 (active) | -0.097 (inactive) | -0.0207 | 1.67 (inactive) | -0.925 (inactive) | 1.12 | 0.614 | 0.971 | 1.27 | -2.45 | -4.03 | -4.14 | -4.58 (inactive) | -1.23 | -1.27 | 0.982 (inactive)
